Bioassay records from PubChem BioAssay.
An excerpt weighted towards active compounds, which were near 12% of everything screened.
G9a inh – inhibitors of human histone lysine methyltransferase G9a; Q96KQ7; G9a H3K9 monomethylation, AlphaScreen, 2 h; Potency, µM (top dose mostly 102 µM), for inactives: at the top dose activity, negative = inhibition, usual class: inhibitors; 8.8% of 350,000 active; AID 504332; also: % is scaled to controls: 0 for no effect and ±100 for the full control effect; nearly all actives have a fitted effect of over 75% in size
Target sequence (Q96KQ7 913-1193 limits assumed): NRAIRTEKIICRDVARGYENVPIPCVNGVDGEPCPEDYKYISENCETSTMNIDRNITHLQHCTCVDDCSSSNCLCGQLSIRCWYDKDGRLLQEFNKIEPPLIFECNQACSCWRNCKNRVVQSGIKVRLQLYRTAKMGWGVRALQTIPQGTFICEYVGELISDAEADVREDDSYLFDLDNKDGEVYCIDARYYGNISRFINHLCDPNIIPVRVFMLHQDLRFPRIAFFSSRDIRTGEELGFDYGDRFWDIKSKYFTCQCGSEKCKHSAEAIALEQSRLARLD
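Using a bead-based AlphaScreen, monomethylated H3K9 product from 2 h room-temperature reactions (G9a 20 nM, peptide 500 nM, SAM 20 uM) was detected with 0.5 ug/mL rabbit anti-H3K9me1 antibody.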
BAZ2B block – BAZ2B (human) inhibition; Q9UIF8; AlphaScreen BAZ2B-H3K14Ac peptide displacement; Potency, µM (titrated, usually from 114 µM), for inactives: at the highest dose activity change, negative = inhibition, usual class: inhibitors; 4.4% of 360,000 active; also: % is scaled to controls: 0 for no effect and ±100 for the full control effect; nearly all actives have a fitted effect of over 60% in size
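Protein-peptide AlphaScreen: BAZ2B 50 nM, b-H3K14Ac 50 nM, 1x PBS pH 7.4 + 0.01% Tween-20. Preincubation 30 min RT; cpd 30 min RT (top 110 uM); beads 20 min RT, light-protected.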
L3MBTL1 block – L3MBTL1 (human) inhibition; 0.66% of 230,000 active; AlphaScreen L3MBTL1–H3K9me1 peptide binding; Potency, µM (highest dose often 57.1 µM), inactives show top-dose activity, negative = inhibition, hits mostly inhibitors; also: % is scaled to controls: 0 for no effect and ±100 for the full control effect; nearly all actives have a fitted effect of over 60% in size
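Displacement of a biotinylated histone H3(1-15) peptide monomethylated at Lys9 (75 nM) from L3MBTL1 (50 nM) was measured by AlphaScreen after a 30 min room-temperature compound incubation; cefsulodin titration served as intraplate control.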
Sfp PPTase inh – blocks B. subtilis Sfp PPTase activity; Q9F4F7; Biochemical Sfp PPTase activity, qHTS; Potency, µM, without a hit: largest response in the series, negative = inhibition, hits mostly inhibitors; 3.5% of 310,000 active; AID 1490;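 also: the enzyme is Sfp with the accession as filed and its product quenches rhodamine fluorescence; 0% = enzyme reaction without inhibitor and -100% = no enzyme wells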
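After 15 min at room temperature with compound, 15 nM Sfp received 5 uM rhodamine-CoA plus 12.5 uM BHQ-2-ybbR (50 mM Hepes pH 7.6, 10 mM MgCl2). Rate came from the fluorescence difference over 30 min, ex 525/em 598 nm.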
HP1b chromo inh – inhibitors of HP1-beta chromodomain binding to methylated histone tails; AlphaScreen HP1-beta / biotin-H3K9me3 peptide binding; Potency, µM (titrated, usually from 114 µM), inactives show at the highest dose activity change, negative = inhibition, most hits filed as inhibitors; 0.56% of 390,000 active; AID 540317; also: nearly all actives have a fitted effect of over 70% in size
Target sequence (P83916 whole entry, looked up): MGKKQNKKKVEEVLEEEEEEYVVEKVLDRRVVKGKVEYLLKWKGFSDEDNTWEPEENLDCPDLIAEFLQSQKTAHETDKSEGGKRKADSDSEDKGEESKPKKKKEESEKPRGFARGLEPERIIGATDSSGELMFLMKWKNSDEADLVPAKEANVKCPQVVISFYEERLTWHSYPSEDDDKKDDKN
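HP1-beta protein (50 nM final) preincubated 30 min at room temperature with biotinylated H3(1-18)K9me3 peptide (50 nM) in PBS pH 7.4, 0.01% Tween-20, then compound added for 30 min. AlphaScreen streptavidin donor/nickel chelate acceptor beads (10 ug/mL final), 30 min dark, luminescence read.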
JMJD2A Tudor – JMJD2A Tudor domain (human) inhibition; Potency, µM (highest dose often 114 µM), inactives show top-dose activity change, negative = inhibition, most hits filed as inhibitors; AlphaScreen JMJD2A-Tudor / H3K4me3 peptide binding; O75164; 4.4% of 390,000 active; also: % is scaled to controls: 0 for no effect and ±100 for the full control effect; nearly all actives have a fitted effect of over 50% in size
* hit, by the source's call; ! = not active in a repeat; [ ] = dose if it differs, or a comment. Calls follow the shape of the dose curve; as a rule, active = well fitted curve in the direction sought with a large enough effect; inconclusive = small, poorly fitted or top-dose-only effect, or another doubt; inactive = no such curve, though single readings can be large; an effect the other way counts as inactive or inconclusive. Potency is read from the fitted curve at half-maximal effect.

Results for C/C(=N\NC(=O)CCCNc1ccc(C)cc1)c1ccccn1 ?
G9a inh: 16µM*; BAZ2B block: 56µM*; L3MBTL1 block: -18%; Sfp PPTase inh: -4%; HP1b chromo inh: 7%; JMJD2A Tudor: inconclusive

How did COc1cccc(/C=N/NC(=O)C(=O)N/N=C/c2cccc(OC)c2O)c1O do in these assays?
G9a inh: 5%; BAZ2B block: 50µM*; L3MBTL1 block: inconclusive; Sfp PPTase inh: 13%; HP1b chromo inh: 37%; JMJD2A Tudor: 100µM*

What do the screens show for `Cc1cccc(CNC(=O)C2CCN(c3nc4ccc(Cl)cc4[nH]3)CC2)c1`?
G9a inh: -4%[59 µM]; BAZ2B block: -3%; HP1b chromo inh: 12%[57 µM]; JMJD2A Tudor: -31%

What do the screens show for `CC1=[N+](CC(=O)c2ccccc2)CCn2cccc21`?
G9a inh: 32µM*; BAZ2B block: -29%; L3MBTL1 block: 3%; Sfp PPTase inh: 0%; HP1b chromo inh: 33%; JMJD2A Tudor: -17%

What do the screens show for `COc1ccc2c(c1)O[C@@H](c1ccc3c(c1)OCO3)[C@H](OC(=O)Nc1ccc(OC(F)F)cc1)C2=O`?
Sfp PPTase inh: 27%

Results for COC(=O)c1ccc(OCC2c3cc(OC)c(OC)cc3CCN2C(=O)Cc2ccc(OC)cc2)cc1 (stereo not given) ?
G9a inh: inconclusive; BAZ2B block: -21%; HP1b chromo inh: 51%; JMJD2A Tudor: -28%

What do the screens show for `CCCC1C2CN(C(C)=O)CC=C2C(C#N)=C(N)C1(C#N)C#N` (stereo not given)?
G9a inh: 14µM*; BAZ2B block: -6%; L3MBTL1 block: -28%[11.4 µM]; Sfp PPTase inh: -6%; HP1b chromo inh: 57%; JMJD2A Tudor: -9%

How did Cc1ccc(Nc2nc(=O)[nH]nc2C)cc1 do in these assays?
G9a inh: inconclusive; BAZ2B block: 3%; Sfp PPTase inh: 5%; HP1b chromo inh: 1%; JMJD2A Tudor: -4%

Results for CCN(CC)S(=O)(=O)c1ccc2c(c1)c(=O)c(C(=O)N1CCN(c3cccc(C)c3)C(C)C1)cn2C (stereo not given) ?
G9a inh: -2%[59 µM]; HP1b chromo inh: 41%; JMJD2A Tudor: -27%

How did CC(C)=NNc1nc(-c2ccccc2)c(C)s1 do in these assays?
G9a inh: 32µM*; Sfp PPTase inh: 56µM*; HP1b chromo inh: inconclusive; JMJD2A Tudor: -35%

What do the screens show for `Clc1ccccc1OCCN1CCCCC1`?
G9a inh: inconclusive; BAZ2B block: -3%; L3MBTL1 block: -9%; Sfp PPTase inh: -22%; HP1b chromo inh: inconclusive; JMJD2A Tudor: 22µM*

Results for COc1ccccc1C(=O)NCCC(=O)N(C)CC(=O)Nc1ccc(N2CCOCC2)cc1 ?
G9a inh: 45µM*; BAZ2B block: 10%; L3MBTL1 block: 5%; HP1b chromo inh: 38%; JMJD2A Tudor: -6%

How did CSc1ccccc1NC(=O)c1cc(-c2cccnc2)nc2ccc(Br)cc12 do in these assays?
G9a inh: -3%[12.7 µM]; BAZ2B block: inconclusive; L3MBTL1 block: 4%; Sfp PPTase inh: 45µM*; HP1b chromo inh: 7%; JMJD2A Tudor: inconclusive

Results for O=C(C1CCC1)N1CCc2cc(S(=O)(=O)NCCc3ccccc3)ccc21 ?
G9a inh: -38%[59 µM]; HP1b chromo inh: 27%; JMJD2A Tudor: -15%

How did Cn1c(SSc2ccc(-c3cccnc3)n2C)ccc1-c1cccnc1 do in these assays?
HP1b chromo inh: inconclusive; JMJD2A Tudor: 50µM*

What do the screens show for `Cc1csc(Nc2ccccc2C(F)(F)F)n1`?
G9a inh: 24%[0.0925 µM]; BAZ2B block: inconclusive; L3MBTL1 block: 0%; Sfp PPTase inh: -1%; HP1b chromo inh: 6%; JMJD2A Tudor: 1%

How did CC(C)C(=O)NC(=O)C1CCCN1C(=O)/C=C/c1ccccc1 (stereo not given) do in these assays?
Sfp PPTase inh: 30%

How did Cc1ccc(C(=O)OCC(=O)NC(=O)c2ccccc2)o1 do in these assays?
G9a inh: inconclusive; BAZ2B block: -5%; L3MBTL1 block: 0%; HP1b chromo inh: -3%; JMJD2A Tudor: -17%

What do the screens show for `O=C(Cc1ccccc1)N/N=C/c1cccc([N+](=O)[O-])c1`?
G9a inh: 4%; BAZ2B block: -21%; L3MBTL1 block: 8%; Sfp PPTase inh: 14%; HP1b chromo inh: 17%; JMJD2A Tudor: -6%

What do the screens show for `CC[C@H](C)[C@H](NC(N)=O)C(=O)Nc1ccc(OC)c(Cl)c1`?
G9a inh: -2%; BAZ2B block: -13%; L3MBTL1 block: -12%; Sfp PPTase inh: 9%; HP1b chromo inh: 45%; JMJD2A Tudor: -7%

How did COC(=O)c1n[nH]n(-c2ccccc2)c1=O do in these assays?
G9a inh: 16%[59 µM]; BAZ2B block: -13%; HP1b chromo inh: 27%; JMJD2A Tudor: 7%

Results for CCOC(=O)N1CCC(NC(=O)c2cnn(-c3ccc(C)cc3C)c2C2CCN(C(=O)OC(C)(C)C)CC2)CC1 ?
G9a inh: -6%[59 µM]; BAZ2B block: 46%[57.1 µM]; HP1b chromo inh: 70%; JMJD2A Tudor: -11%

What do the screens show for `O=C(NCc1cccc(Br)c1)c1ccc(NC(=O)N2CCCCc3ccccc32)cc1`?
G9a inh: 52%[59 µM]; BAZ2B block: 7%; HP1b chromo inh: 14%; JMJD2A Tudor: -18%

Results for CC(/C=N/NC(=O)c1cc(C2CC2)[nH]n1)=C\c1ccccc1 ?
G9a inh: 27%; BAZ2B block: -11%; Sfp PPTase inh: 16%; HP1b chromo inh: 27%; JMJD2A Tudor: -19%

What do the screens show for `CC(C)n1c(=S)[nH]c2scc(-c3cccs3)c2c1=O`?
G9a inh: 28µM*; BAZ2B block: 50µM*; L3MBTL1 block: -1%; Sfp PPTase inh: 40µM*; HP1b chromo inh: -15%; JMJD2A Tudor: inconclusive

Results for COc1ccc(OC)c2sc(N3CCN(C(=O)c4ccc5ncsc5c4)CC3)nc12 ?
G9a inh: 40µM*; BAZ2B block: inconclusive; L3MBTL1 block: -2%; HP1b chromo inh: inconclusive; JMJD2A Tudor: inconclusive
